Source: PubChem BioAssay
Rows were chosen to be rich in hits. Some 0.45% of all compounds tested hit in one or more screens of this group.
EPAC2 antagonist = qHTS for Antagonist of cAMP-regulated guanine nucleotide exchange factor 2 (EPAC2): primary screen | EPAC2 GEF exchange of Rap1B-BODIPY-GDP, fluorescence | Potency, µM (top dose mostly 114 µM), inactives show at the top dose activity, negative = inhibition, hits mostly inhibitors | 0.18% of 360,000 active | AID 720708, 2013; also: % is scaled to controls: 0 for no effect and ±100 for the full control effect; nearly all actives have a fitted effect of over 45% in size
Target sequence (Q8WZA2 whole entry, looked up): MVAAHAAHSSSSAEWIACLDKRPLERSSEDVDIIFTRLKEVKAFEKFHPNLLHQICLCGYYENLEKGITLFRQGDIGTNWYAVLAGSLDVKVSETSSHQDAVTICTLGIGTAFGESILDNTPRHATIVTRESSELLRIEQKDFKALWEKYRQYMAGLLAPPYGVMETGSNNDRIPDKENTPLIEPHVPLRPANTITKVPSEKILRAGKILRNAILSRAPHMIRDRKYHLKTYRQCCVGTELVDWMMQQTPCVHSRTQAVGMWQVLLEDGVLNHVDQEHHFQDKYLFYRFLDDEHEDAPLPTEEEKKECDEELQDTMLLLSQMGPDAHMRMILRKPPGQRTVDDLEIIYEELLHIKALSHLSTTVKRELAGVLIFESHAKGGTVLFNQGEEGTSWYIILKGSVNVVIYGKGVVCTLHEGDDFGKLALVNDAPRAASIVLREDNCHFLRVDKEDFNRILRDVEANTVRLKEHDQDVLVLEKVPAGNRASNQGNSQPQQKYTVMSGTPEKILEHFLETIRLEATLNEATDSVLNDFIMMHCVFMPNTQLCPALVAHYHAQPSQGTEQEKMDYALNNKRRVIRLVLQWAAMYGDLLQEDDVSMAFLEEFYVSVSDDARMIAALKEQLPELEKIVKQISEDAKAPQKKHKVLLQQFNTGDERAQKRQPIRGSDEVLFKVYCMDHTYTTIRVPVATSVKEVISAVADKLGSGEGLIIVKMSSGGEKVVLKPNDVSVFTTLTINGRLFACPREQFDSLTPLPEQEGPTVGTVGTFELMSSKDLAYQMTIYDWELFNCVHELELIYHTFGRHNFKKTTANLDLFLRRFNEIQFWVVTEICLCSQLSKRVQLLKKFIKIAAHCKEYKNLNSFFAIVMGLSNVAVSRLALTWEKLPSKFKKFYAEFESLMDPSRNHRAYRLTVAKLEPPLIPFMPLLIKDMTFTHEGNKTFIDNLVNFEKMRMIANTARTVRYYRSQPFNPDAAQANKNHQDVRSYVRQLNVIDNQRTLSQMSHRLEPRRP
USP1 inh = Inhibitors of USP1/UAF1: Primary Screen. Ubiquitin carboxyl-terminal hydrolase 1 (Homo sapiens), O94782. recombinant USP1/UAF1, Ub-Rhodamine cleavage fluorescence. Potency, µM (series often up to 57.1 µM), without a hit: at the highest dose activity change, negative = inhibition, usual class: inhibitors. 0.23% of 390,000 active. AID 743255, 2014; also: % is scaled to controls: 0 for no effect and ±100 for the full control effect; nearly all actives have a fitted effect of over 60% in size
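Step one: compound is pinned into 1nM USP1/UAF1 in HEPES pH 7.8 buffer with TCEP. Step two: 15 min room-temperature incubation. Step three: Ub-Rho (150nM final) starts cleavage, tracked by fluorescence over six one-minute reads.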
EPAC1 antag = qHTS for Antagonist of cAMP-regulated guanine nucleotide exchange factor 3 (EPAC1): primary screen. EPAC1 GEF assay, Rap1b-BODIPY-GDP exchange fluorescence. Potency, µM (doses to about 115 µM), for inactives: at the highest dose activity change, negative = inhibition, most hits filed as inhibitors. 0.14% of 360,000 active. AID 720709, 2013;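 also: plate controls were vehicle for no effect and positive control for full effect; nearly all actives have a fitted effect of over 50% in size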
EPAC1 agonist = qHTS for Agonist of cAMP-regulated guanine nucleotide exchange factor 3 (EPAC1): primary screen. EPAC1 agonist qHTS, biochemical assay; response scale: 100% = response to 6.5 mM cAMP. Potency, µM (highest dose often 154 µM), without a hit: at the top dose activation, hits mostly activators. 0.073% of 360,000 active. AID 720707, 2013; also: nearly all actives have a fitted effect of over 60% in size
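Nucleotide exchange assay: 100 nM EPAC1 with 250 nM Rap1B loaded with BODIPY-GDP and 50 uM GDP, room temperature. Fluorescence (480/540 nm) read every 5 min for 30 min; signal change normalized to 6.5 mM cAMP as full agonist.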
EPAC2 ag = qHTS for Agonist of cAMP-regulated guanine nucleotide exchange factor 4 (EPAC2): primary screen. EPAC2 activation, biochemical qHTS; response scale: 100% = 6.5 mM cAMP response. Potency, µM (titrated, usually from 154 µM), for the others: at the top dose activation, actives largely listed as activators. 0.079% of 360,000 active. AID 720711, 2013; also: nearly all actives have a fitted effect of over 50% in size
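qHTS, titration series. 100 nM EPAC2 / 250 nM Rap1B-BODIPY-GDP / 50 uM GDP; RT; ex 480/em 540 nm, 5-min reads to 30 min. Norm. to 6.5 mM cAMP = activation.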
* = called active by the depositor; i = inactive; u = inconclusive; x = no result shown; ! = a repeat was not active. Calls follow the shape of the dose curve; as a rule, active = well fitted curve in the direction sought with a large enough effect; inconclusive = small, poorly fitted or top-dose-only effect, or another doubt; inactive = no such curve, though single readings can be large; an effect the other way counts as inactive or inconclusive. Potency is read from the fitted curve at half-maximal effect.

SMILES	EPAC2 antagonist	USP1 inh	EPAC1 antag	EPAC1 agonist	EPAC2 ag
O=C(CCS(=O)(=O)c1nc(-c2cccs2)cc(C(F)(F)F)n1)Nc1ccc(OC(F)(F)F)cc1	x	14.1µM*	x	x	x
Cc1ccc(S(=O)(=O)Oc2cccc(/C=N/Nc3ccc(C(=O)O)cc3)c2)cc1	56.2µM*	-25.8%	1.7%	0.7%	-1.3%
CCOc1ccc(/C=C/c2nc(C#N)c(NCCc3ccccc3)o2)cc1	x	-4.4%	x	x	x
COc1ccc(/C=N/Nc2ccc(C(=O)O)cc2)cc1OC	-8.0%	-11.3%	-0.3%	14.8%	5.1%
O=C(CSc1ncnc2[nH]ncc12)Nc1cccc(Oc2ccccc2)c1	3.0%	-21.6%	u	89.1µM*	31.6µM*
COc1cc([N+](=O)[O-])ccc1-c1ccc(/C=C2\C(=O)ON=C2c2ccccc2)o1	50.1µM*	-3.1%	-11.7%	9.6%	13.0%
CCN(Cc1ccccc1)S(=O)(=O)c1ccc(-c2coc(C)n2)cc1	x	-18.5%	x	x	x
Cc1ccc(CN(Cc2ccco2)C(=O)c2ccc(OCC(C)C)cc2)cc1	x	-28.8%	x	x	x
O=C(Nc1ccc(N2CCOCC2)cc1N1CCOCC1)c1ccc([N+](=O)[O-])cc1	4.7%	-16.1%	-15.2%	-11.0%	3.2%
C=CCn1c(NS(=O)(=O)c2ccccc2)c(S(=O)(=O)c2ccc(C)cc2)c2nc3ccccc3nc21	u	28.2µM*	u	4.0%	-7.0%
COc1ccc(-c2cc(=O)oc3c(O)c(O)ccc23)cc1	-15.6%	-9.2%	35.5µM*	1.3%	1.9%
Cc1nc2c(C(=O)NCCC(C)C)cnn2c(C)c1Cc1c(F)cccc1Cl	x	-5.5%	x	x	x
N[C@@H](Cc1cc(I)c(Oc2ccc(O)c(I)c2)c(I)c1)C(=O)O	u	u	50.1µM*!	-23.5%	-3.5%
COc1cc(NC(=O)CCn2nc(C)c(S(=O)(=O)N3CCCCC3)c2C)cc(OC)c1OC	x	-12.4%	x	x	x
COc1ccccc1/C=C1\SC(=S)N(NS(=O)(=O)c2ccccc2)C1=O	u	-3.2%	56.2µM*	4.9%	-5.2%
COc1ccc(-c2cc3nc(C)c(CCC(=O)N4CCN(c5ccc(F)cc5)CC4)c(C)n3n2)c(OC)c1	x	-26.5%	x	x	x
Cc1[nH]n(-c2ncc(-c3ccccc3)s2)c(=O)c1C(c1ccc(Cl)cc1)C(C#N)C#N (configuration not stated)	-8.2%	u	50.1µM*	-8.8%	2.1%
C#CCOCCOCCOCCNc1nc(N2CCOCC2)nc(N2CCN(C(=O)[C@H](Cc3cc4ccccc4[nH]3)n3cc([C@@H](N)C(C)CC)nn3)CC2)n1 (some centres not stated)	5.1%	44.7µM*	-8.0%	-3.9%	1.0%
COc1ccc(C(CNC(=O)COc2cc(C)cc(C)c2)N2CCOCC2)cc1 (configuration not stated)	x	-11.0%	x	x	x
O=C1c2cccc3c(O)ccc(c23)C(=O)N1Cc1ccco1	324.8%	28.2µM*	19.1%	56.2µM*	100µM*
NS(=O)(=O)c1cc(C(=O)NC2CCSc3ccccc32)ccc1Cl (configuration not stated)	35.5µM*	u	28.2µM*	-10.7%	-5.0%
N#C/C(=C\c1ccc(-c2ccc(C(=O)O)cc2)o1)c1nc2ccccc2[nH]1	1.1%	28.2µM*	34.8%	23.1%	u
Cc1cc(NC2=CC(=O)C(=O)c3ccccc32)no1	u	2.51µM*	u	0.5%	10.0%
COc1ccccc1NS(=O)(=O)c1ccc2ccccc2c1	12.6µM*	-26.1%	-4.2%	15.6%	22.8%
Cc1ccc(Oc2ccc(S(=O)(=O)Nc3ccc(C(=O)O)cc3)cc2)cc1	-13.6%	-12.1%	10.2%	-18.9%	-1.1%
SMILES	EPAC2 antagonist	USP1 inh	EPAC1 antag	EPAC1 agonist	EPAC2 ag
Cc1ccccc1NC(=O)CSc1nc(N)c(C#N)c(-c2cccs2)c1C#N	10.7%	-25.5%	10.5%	-17.2%	-0.8%
CCOC(=O)c1c(C)sc(-c2c(-c3ccc4c(c3)OCCO4)[nH]c3c2c(=O)n(C)c(=O)n3C)c1O	x	15.8µM*	x	x	x
Cc1ccc(C(=O)NC2(O)C(=O)c3ccccc3C2=O)cc1C	-27.3%	u	u	3.0%	22.9%
CCOc1ccc(CNC(=O)C2CCCN(S(=O)(=O)c3ccc4c(c3)CCCC(=O)N4)C2)cc1 (configuration not stated)	x	-29.7%	x	x	x
CCn1ccc2cc(S(=O)(=O)N3CCCN(C(=O)Nc4ccc(C)c(F)c4)CC3)ccc21	x	-24.5%	x	x	x
COc1ccc(Cl)cc1NC(=O)CSc1cn(CC(=O)N2CCCCC2)c2ccccc12	x	-12.9%	x	x	x
CCC(=O)NC1=C(Cl)C(=O)C(NC(=O)CC)=C(Cl)C1=O	17.7%	31.6µM*	u	1.1%	0.9%
CCN1C(=O)[C@@H]2[C@@H]3CN(S(=O)(=O)c4ccc(C)cc4)[C@@H](c4ccccc4)[C@@H]3C(=O)C[C@@H]2C1=O	14.3%	x	-6.5%	-2.8%	7.8%
CCOc1ccccc1NC1c2ccccc2C(=O)N1Cc1ccco1 (configuration not stated)	15.8µM*	-26.1%	3.3%	3.9%	11.7%
Cc1ccc2nc(/C(C#N)=C/c3ccc(-c4cccc(Cl)c4)o3)[nH]c2c1	x	-28.6%	x	x	x
Cc1ccc(C(=O)c2c(C)oc3c2C(=O)C(=O)c2ccccc2-3)cc1	4.1%	14.1µM*	-14.5%	15.0%	-1.9%
O=C(CSc1nnc(-c2ccccc2)c(-c2ccccc2)n1)NC1CCCC1	x	-8.8%	x	x	x
COC(=O)C1=NN(c2ccc(C)cc2)C2(S1)SC(C(C)=O)=C(C)N2c1ccccc1 (configuration not stated)	3.16µM*	-1.6%	5.4%	4.3%	7.3%
Cn1nnnc1SCCCNCc1cc(Br)ccc1OCc1ccccc1F	x	-11.2%	x	x	x
CC(=O)N1C=CN(C(C)=O)C(c2cn(C)c3ccccc23)C1c1cn(C)c2ccccc12 (configuration not stated)	56.2µM*	-13.7%	-6.7%	17.7%	9.5%
O=C(CCN1CCN(c2ccccc2)CC1)N/N=C/c1ccc(O)c(O)c1O	1.3%	-22.9%	79.4µM*	6.3%	5.1%
O=S(=O)(Nc1c(S(=O)(=O)c2ccccc2)c2nc3ccccc3nc2n1C1CCCCC1)c1ccccc1	u	3.16µM*	39.8µM*	4.5%	-3.2%
CCOC(=O)c1ccc(NC2=CC(=O)C(=O)c3ccccc32)cc1	-1.7%	7.94µM*	-9.6%	0.2%	8.0%
O=C1NC(=S)S/C1=C\c1ccc(SCc2ccco2)o1	44.7µM*	u	u	10.1%	9.4%
CCOC(=O)N1CCc2c(sc(NCc3sccc3C)c2C(=O)Nc2ccc(OC)cc2OC)C1	x	-22.8%	x	x	x
Cn1cc(/C=C/C(=O)c2ccccc2)c2ccccc21	-1.7%	-13.6%	-10.5%	12.7%	13.4%
